Measurements published in PubChem BioAssay AID1159580 (chemical genetic matrix, 2015).
Where “and” joins values, the source holds several entries; their conditions need not be identical. Equal values may be shown once. In all, about 5,500 compounds went through this assay and about 2,000 (36%) were called active. Not shown: some 18% with an inconclusive outcome. No stated cut-off is given here; in the data, active means normalized growth mostly below about 0.91 (no sharp cut-off); inconclusive means no clear call, values can overlap the other calls; inactive means mostly above about 0.92. The list shows a part of the results.

Assay: chemical genetic growth profiling, strain panel (AID 1159580);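 further: tested at 20 µM; growth read once vehicle control cultures reached saturation at 30 °C; 1 = growth at the plate median or of vehicle wells; lower values mean less growth of the strain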
Conditions: S. cerevisiae deletion strains, growth OD

Measured: normalized growth

COc1ccc2c(=O)c(-c3cc4c(cc3OC)OCO4)coc2c1
inactive: locus YAL021C, strain ccr4, active compounds read low 1 | locus YAL026C, strain drs2, active compounds read low 1.01 | locus YAL030W, strain snc1, active compounds read low 1 | locus YBL061C, strain skt5, active compounds read low 1.01 | locus YBR009C, strain hhf1, active compounds read low 1 | locus YBR021W, strain FUR4, active compounds read low 0.907 | locus YBR023C, strain chs3, active compounds read low 1.01 | locus YBR171W, strain sec66, active compounds read low 1.01 | locus YBR229C, strain ROT2, active compounds read low 1 | locus YBR231C, strain swc5, active compounds read low 1.01 | locus YBR279W, strain paf1, active compounds read low 1.02 | locus YCL011C, strain gbp2, active compounds read low 1.01 | locus YCL016C, strain dcc1, active compounds read low 1.01 | locus YCL029C, strain bik1, active compounds read low 1 | locus YCL061C, strain MRC1, active compounds read low 1.01 | locus YCL069W, strain vba3, active compounds read low 1 | locus YCR088W, strain abp1, active compounds read low 1.01 | locus YDL005C, strain med2, active compounds read low 1.01 | locus YDL035C, strain GPR1, active compounds read low 1 | locus YDL040C, strain nat1, active compounds read low 1.01 | locus YDL074C, strain BRE1, active compounds read low 1.04 | locus YDL101C, strain DUN1, active compounds read low 1.05 | locus YDL185W, strain tfp1, active compounds read low 1.02 | locus YDL192W, strain arf1, active compounds read low 1.01 | locus YDR001C, strain nth1, active compounds read low 1.01 | locus YDR069C, strain doa4, active compounds read low 1.02 | locus YDR101C, strain arx1, active compounds read low 0.997 | locus YDR137W, strain rgp1, active compounds read low 0.971 | locus YDR159W, strain sac3, active compounds read low 1.03 | locus YDR162C, strain NBP2, active compounds read low 1.03 | locus YDR195W, strain ref2 1.03 | locus YDR297W, strain sur2, active compounds read low 1.01 | locus YDR318W, strain mcm21, active compounds read low 1 | locus YDR334W, strain swr1, active compounds read low 1.03 | locus YDR335W, strain msn5, active compounds read low 1.01 | locus YDR388W, active compounds read low 0.997 | locus YDR392W, strain spt3, active compounds read low 1.02 | locus YDR502C, strain sam2, active compounds read low 1.02 | locus YEL003W, strain gim4, active compounds read low 1.01 | locus YEL037C, strain rad23, active compounds read low 1.01 | locus YEL061C, strain CIN8 (second series), active compounds read low 1.01 | locus YER015W, strain faa2, active compounds read low 1.01 | locus YER016W, strain bim1, active compounds read low 1.01 | locus YER110C, active compounds read low 1.01 | locus YER111C, strain swi4, active compounds read low 1.01 | locus YER155C, strain BEM2 (second series), active compounds read low 1 | locus YER155C, strain BEM2, active compounds read low 1 | locus YER167W, strain BCK2, active compounds read low 1.02 | locus YFR010W, strain ubp6, active compounds read low 1.02 | locus YGL078C, strain dbp3, active compounds read low 1 | locus YGL086W, strain mad1, active compounds read low 0.993 | locus YGL167C, strain pmr1, active compounds read low 1.01 | locus YGL173C, strain kem1, active compounds read low 1 | locus YGL227W, strain vid30, active compounds read low 1.01 | locus YGL240W, strain doc1, active compounds read low 1 | locus YGL248W, strain PDE1, active compounds read low 1.02 | locus YGL253W, strain hxk2, active compounds read low 1.01 | locus YGR135W, strain pre9, active compounds read low 1 | locus YGR252W, strain gcn5, active compounds read low 0.907 | locus YHR013C, strain ard1, active compounds read low 1.03 | locus YHR027C, strain rpn1, active compounds read low 1.02 | locus YHR030C, strain SLT2, active compounds read low 0.98 | locus YHR079C, strain IRE1 (second series), active compounds read low 1.03 | locus YHR079C, strain IRE1, active compounds read low 0.982 | locus YHR094C, strain hxt1, active compounds read low 1.02 | locus YHR129C, strain ARP1, active compounds read low 1.03 | locus YHR142W, strain chs7, active compounds read low 0.987 | locus YHR200W, strain rpn10, active compounds read low 1.03 | locus YIL066C, strain RNR3, active compounds read low 1.02 | locus YIL073C, strain SPO22, active compounds read low 1.07 | locus YIL125W, strain kgd1, active compounds read low 1 | locus YIR030C, strain dcg1, active compounds read low 1.02 | locus YJL092W, strain hpr5, active compounds read low 1.02 | locus YJL095W, strain BCK1 (second series), active compounds read low 1.01 | locus YJL095W, strain BCK1, active compounds read low 1.01 and 0.987 | locus YJL115W, strain asf1, active compounds read low 1.02 | locus YJL129C, strain trk1, active compounds read low 0.996 | locus YJL134W, strain LCB3, active compounds read low 1.02 | locus YJL154C, strain vps35, active compounds read low 1 | locus YJL164C, strain tpk1, active compounds read low 1.02 | locus YJL166W, strain qcr8, active compounds read low 1 | locus YJL168C, strain set2, active compounds read low 1.02 | locus YJL187C, strain SWE1 (second series), active compounds read low 1.03 | locus YJL187C, strain SWE1, active compounds read low 1 | locus YJR066W, strain TOR1, active compounds read low 0.927 | locus YKL009W, strain mrt4, active compounds read low 0.952 | locus YKL068W, active compounds read low 1.03 | locus YKL085W, strain MDH1 (second series), active compounds read low 1.02 | locus YKL085W, strain MDH1, active compounds read low 1.02 | locus YKL160W, strain elf1, active compounds read low 1.01 | locus YKL190W, strain CNB1, active compounds read low 1.04 | locus YKR001C, strain vps1, active compounds read low 1.01 | locus YKR026C, strain gcn3, active compounds read low 1.01 | locus YKR091W, strain srl3, active compounds read low 1.01 | locus YLL001W, strain dnm1, active compounds read low 1.01 | locus YLL026W, active compounds read low 1.01 | locus YLL041C, strain sdh2, active compounds read low 1.01 | locus YLR027C, strain aat2, active compounds read low 1 | locus YLR039C, strain RIC1, active compounds read low 1.13 | locus YLR058C, strain SHM2, active compounds read low 1.02 | locus YLR102C, strain apc9, active compounds read low 1.01 | locus YLR113W, strain HOG1, active compounds read low 1.01 | locus YLR221C, strain rsa3, active compounds read low 1 | locus YLR258W, strain gsy2, active compounds read low 1 | locus YLR262C, strain YPT6 (second series), active compounds read low 1.01 | locus YLR262C, strain YPT6, active compounds read low 1.06 | locus YLR268W, strain sec22, active compounds read low 0.972 | locus YLR320W, strain mms22, active compounds read low 1.02 | locus YLR330W, strain CHS5, active compounds read low 1.02 | locus YLR342W, strain FKS1 (second series), active compounds read low 0.997 | locus YLR342W, strain FKS1, active compounds read low 1.01 | locus YLR357W, strain rsc2, active compounds read low 1.1 | locus YLR370C, strain arc18, active compounds read low 1.01 | locus YLR371W, strain rom2, active compounds read low 1.04 | locus YLR384C, strain iki3, active compounds read low 0.998 | locus YLR418C, strain cdc73, active compounds read low 1.05 | locus YML016C, strain PPZ1, active compounds read low 1.02 | locus YML032C, strain rad52, active compounds read low 0.98 | locus YML120C, strain ndi1, active compounds read low 1.02 | locus YML124C, strain tub3, active compounds read low 1.03 | locus YMR058W, strain fet3, active compounds read low 1.02 | locus YMR078C, strain ctf18, active compounds read low 1.02 | locus YMR125W, strain sto1, active compounds read low 1.04 | locus YMR129W, active compounds read low 1.01 | locus YMR205C, strain PFK2, active compounds read low 1.01 | locus YMR223W, strain ubp8, active compounds read low 1.01 | locus YMR231W, strain pep5, active compounds read low 1.01 | locus YMR307W, strain GAS1, active compounds read low 0.979 | locus YNL067W, strain RPL9B, active compounds read low 1.03 | locus YNL071W, strain lat1, active compounds read low 1 | locus YNL153C, strain GIM3, active compounds read low 1.04 | locus YNL183C, strain NPR1, active compounds read low 0.944 | locus YNL209W, strain ssb2, active compounds read low 1.01 | locus YNL233W, strain BNI4, active compounds read low 1.03 | locus YNL248C, strain rpa49, active compounds read low 1.02 | locus YNL250W, strain rad50, active compounds read low 1.06 | locus YNL271C, strain bni1, active compounds read low 1.02 | locus YNL298W, strain CLA4, active compounds read low 0.969 | locus YNL307C, strain MCK1, active compounds read low 0.97 | locus YNL322C, strain KRE1 (second series), active compounds read low 1.01 | locus YNL322C, strain KRE1, active compounds read low 1.02 | locus YNR049C, strain mso1, active compounds read low 1.01 | locus YNR052C, strain pop2, active compounds read low 1.02 | locus YOL012C, strain htz1 1.12 | locus YOL147C, strain pex11, active compounds read low 1 | locus YOR001W, strain rrp6, active compounds read low 1 | locus YOR061W, strain CKA2, active compounds read low 1.02 | locus YOR069W, strain VPS5, active compounds read low 1.02 | locus YOR070C, strain gyp1, active compounds read low 1 | locus YOR080W, strain dia2, active compounds read low 1.01 | locus YOR083W, strain WHI5, active compounds read low 0.999 | locus YOR106W, strain vam3, active compounds read low 1 | locus YOR136W, strain idh2, active compounds read low 1.01 | locus YOR144C, strain elg1, active compounds read low 1.04 | locus YOR184W, strain ser1, active compounds read low 0.957 | locus YOR231W, strain MKK1, active compounds read low 0.993 | locus YOR265W, strain rbl2, active compounds read low 1.01 | locus YOR270C, strain vph1, active compounds read low 1.04 | locus YOR290C, strain snf2, active compounds read low 1.02 | locus YOR316C, strain cot1, active compounds read low 1.02 | locus YPL051W, strain arl3, active compounds read low 1 | locus YPL078C, strain atp4, active compounds read low 1.01 | locus YPL106C, strain sse1, active compounds read low 0.996 | locus YPL240C, strain hsp82, active compounds read low 0.995 | locus YPL241C, strain CIN2, active compounds read low 1.04 | locus YPL256C, strain CLN2, active compounds read low 0.963 | locus YPR119W, strain clb2, active compounds read low 1.02 | locus YPR141C, strain kar3, active compounds read low 1.03 | locus YPR163C, strain tif3, active compounds read low 0.992 | locus YPR167C, strain met16, active compounds read low 1.02 | strain wtn01, active compounds read low 1.01
